Experimental data as given in PubChem BioAssay AID1861 (The Scripps Research Institute Molecular Screening Center, 2009).
Hit rate of the full screen: of about 290,000 compounds, about 3,100 (1.1%) were called active. What follows is part of a selection rich in actives, with near analogues and random picks from the rest. Values without a mark were called inactive. No stated cut-off is given here; in the data, active means inhibition above about 16% (passing the limit was not always enough); inactive means the rest.

Target: Neuropeptides B/W receptor type 1 (Homo sapiens) (UniProt P48145)
Sequence (P48145 whole entry, looked up): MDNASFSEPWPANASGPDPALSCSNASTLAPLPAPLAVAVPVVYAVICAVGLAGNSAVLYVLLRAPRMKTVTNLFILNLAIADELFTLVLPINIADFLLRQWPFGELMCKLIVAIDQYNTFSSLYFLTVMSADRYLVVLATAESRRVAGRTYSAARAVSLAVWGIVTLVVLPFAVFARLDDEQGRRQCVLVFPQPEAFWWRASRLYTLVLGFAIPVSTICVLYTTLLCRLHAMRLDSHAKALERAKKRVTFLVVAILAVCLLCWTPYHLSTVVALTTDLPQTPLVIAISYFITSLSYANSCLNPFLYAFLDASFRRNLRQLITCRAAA
Experiment: GPR7 receptor antagonists, primary screen, cell-based, fluorescence, single concentration (AID 1861);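 further: cells stimulated with the agonist NPW; 0% = agonist with vehicle and 100% = vehicle without agonist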
Conditions: GPR7-expressing cells, fluorescence antagonist assay; at 4.4 µM; stronger effect = higher value

| SMILES | inhibition |
| --- | --- |
| Cc1ccc(NC(=S)NCCc2ccc(Cl)cc2)c(C)c1 | -19.2% |
| CCOC(=O)C1(CCOc2ccccc2)CCN(Cc2cc(OC)cc(OC)c2)CC1 | 15.4% |
| CCOc1ccc(CN2CCC(n3nccc3NC(=O)C3CC3)CC2)cc1CO | 1.55% |
| CCOc1ccc(C(CC(=O)O)NC(=O)Cc2ccccc2)cc1OC (stereo not drawn) | -15.8% |
| Fc1ccc(-c2ccc(-c3nn4c(-c5ccco5)nnc4s3)o2)cc1 | 29% (active) |
| C[C@@H]1C[C@@H]2O[C@H]2/C=C\C=C\C(=O)Cc2c(Cl)c(O)cc(O)c2C(=O)O1 | -17.8% |
| Cc1ccc(NC(=O)C2CC(c3ccc(F)cc3)=NO2)cc1 (stereo not drawn) | -5.41% |
| O=C(CC(O)(C(F)(F)F)C(F)(F)F)Nc1ccc(Cl)c(Cl)c1 | 28.9% (active) |
| Nc1nnn(CC(=O)N/N=C/c2ccc(O)cc2)n1 | 5.08% |
| O=C(NCc1ccco1)c1nc2ncccn2n1 | -0.52% |
| O=c1oc2ccccc2c(CNc2ccccc2)c1[N+](=O)[O-] | 6.62% |
| O=C(NCCCN1CCOCC1)c1ccc2c(c1)N(Cc1cccc(F)c1)C(=O)c1ccccc1S2 | 24.4% (active) |
| COc1cc2ccccc2cc1C(=O)Nc1ccc(NC(=O)c2cccs2)cc1 | -3.15% |
| O=C(NC(=O)c1ccccc1)NC(=O)c1ccccc1 | 6% |
| CC(Cc1cccs1)N(Cc1ccc(Cl)cc1)C(=O)c1ccncc1 (stereo not drawn) | 14.5% |
| CCOc1ccc(NC(=O)CC2NCCNC2=O)cc1 (stereo not drawn) | -18.5% |
| Cc1nn(C)c(Oc2ccccc2)c1[N+](=O)[O-] | -4.53% |
| CN(CC(=O)Nc1ccccc1C(F)(F)F)C(=O)Cc1ccccc1F | -10.8% |
| O=C(COC(=O)c1ccc(F)cc1)NCCCc1ccccc1 | 12.2% |
| O=C(CC1C(=O)NCCN1CC(c1ccccc1)c1ccccc1)NCC1CCOCC1 (stereo not drawn) | -12.4% |

| SMILES | inhibition |
| --- | --- |
| COc1cc(NS(=O)(=O)c2ccc(NC(C)=O)cc2)cc(OC)c1 | -5.8% |
| O=C(COC(=O)C1CCCCC1)Nc1ccc([N+](=O)[O-])cc1 | 23.9% |
| COc1ccc(C(C(=O)NC2CCCCC2)N(C(=O)Cc2c[nH]c3ccccc23)c2ccccc2)cc1OC (stereo not drawn) | -5.99% |
| O=C(Nc1cccc2ccccc12)c1onc2c1CCCC2 | -5.72% |
| O=C(COc1ccccc1)NCc1ccc2c(c1)OCO2 | 26% (active) |
| COc1ccc([N+](=O)[O-])cc1N(CC(O)CN(CC(C)C)CC(C)C)S(=O)(=O)c1ccc(C)cc1 (stereo not drawn) | 21.7% (active) |
| C=CS(=O)c1sc(Cl)c(N2CCOCC2)c1[N+](=O)[O-] (stereo not drawn) | 3.73% |
| COc1ccc(OC)c(NC(=O)CN(C)CCOc2ccc(Br)cc2)c1 | 17.7% |
| Cc1ccc(O)c(NC(=O)COc2cc(C)ccc2C)c1 | 10.6% |
| COc1ccccc1CN1CCN(C(c2ccccc2)c2ccccc2)CC1 | -16.5% |
| COc1ccc(-c2nc3c(s2)CCc2onc(-c4ccc(OC)cc4)c2-3)cc1 | -14.6% |
| Cc1ccc2c(=O)oc(N(C)C)nc2c1 | 9.69% |
| O=C(Nc1ccccc1)c1nnsc1S(=O)(=O)c1ccc(Cl)cc1 | 42.6% (active) |
| Cc1ccc(NC(=S)N(CCN2CCCCC2)Cc2ccco2)cc1C | 0.11% |
| CCOC(=O)N1CCN(C(=O)C(C)NC(=O)c2ccco2)CC1 (stereo not drawn) | -2.9% |
| CC1(C)CC(N(Cc2ccccc2)C(=O)Cc2ccccc2)CCO1 (stereo not drawn) | -11.1% |
| Cc1cccc(N(C(=O)c2csnn2)C(C(=O)NCc2ccccc2)c2ccncc2)c1 (stereo not drawn) | -21.8% |
| CCS(=O)(=O)Nc1ccc(C2=NN(S(=O)(=O)c3ccc(F)cc3)C(c3ccco3)C2)cc1 (stereo not drawn) | 1.02% |
| O=C1c2ccccc2S(=O)(=O)N1CC(O)Cn1c2ccccc2c2ccccc21 (stereo not drawn) | 27.4% |
| COc1ccccc1CNC(=O)COc1ccc(C)nc1[N+](=O)[O-] | 25.7% (active) |

| SMILES | inhibition |
| --- | --- |
| COC(=O)c1cc(S(=O)(=O)Nc2ccc(C)c(F)c2)c[nH]1 | 4.7% |
| O=C1CCC([N+](=O)[O-])C(c2ccccc2Br)N1 (stereo not drawn) | -13.4% |
| Nc1nnc(SCC(=O)Nc2ccc3nc(SCC(=O)Nc4ccccc4)sc3c2)s1 | 30.6% (active) |
| COc1ccc(C(=O)Nc2ccc(NC(=O)C(C)C)nc2)cc1 | 19.8% |
| CC(NCc1ccccc1OC1CCCC1)c1ccccc1 (stereo not drawn) | 30.2% (active) |
| Cc1ccc(N(CC(=O)Nc2cccc(N(C)S(C)(=O)=O)c2)S(C)(=O)=O)cc1 | -0.43% |
| CN(C)CCCNC(=S)N1CCN(c2nc(-c3ccccc3)cs2)CC1 | 5.73% |
| O=C(COc1ccc(S(=O)(=O)N2CCOCC2)cc1Cl)N1CCOCC1 | -13.2% |
| CCOC(=O)C1=C(C)NC(SC)=NC1c1ccccc1 (stereo not drawn) | -17% |
| CCn1c(SCc2ccccc2)nc2cc(OC)c(OC)cc2c1=O | -30.7% |
| COc1ccc(/C=N/NC(=O)C2CC2)c(OC)c1OC | -4.35% |
| CN1CCN(c2ccccc2NC(=O)COc2ccc(C3CCCCC3)cc2)CC1 | -0.24% |
| COc1cccc(-c2cc(C(=O)N3CCN(c4ccccc4OC)CC3)no2)c1 | -15.8% |
| CN(c1cccc(NC(=O)Nc2ccc(Cl)cc2)c1)S(C)(=O)=O | 35.6% (active) |
| CC(C)(C)NCc1cc(Br)ccc1OC1CCCC1 | 22.3% (active) |
| CCCCNC(=O)CSc1nc2ccc(NC(=O)CSc3nnc(COc4ccccc4C)n3C)cc2s1 | 8.43% |
| O=C(COc1ccc([N+](=O)[O-])cc1)Nc1cccc(C(=O)Nc2ccccc2C(=O)O)c1 | -9.29% |
| O=C1c2ccccc2C(Nc2ccc3c(c2)OCCO3)N1Cc1ccco1 (stereo not drawn) | 17.6% (active) |
